Assays:
Assay in all cases: log2 ratio of Biotin-Ahx-Ub-VS probe labelling (compound/DMSO); higher = less target engagement, active = hit call of the paper (q ≤ 0.05, log2 ratio ≤ -1)
Details in all cases: treatment time: 3 h
[1] = compound: CCC1N(CCc2sccc12)C(=O)CCl
Method in brief: (§1)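 HEK293T lysate (495 µg per sample, in Tris/CHAPS/IGEPAL buffer with protease inhibitors) was exposed in triplicate to compound at 50 or 200 µM, or to DMSO, for 3 h, then to Biotin-Ahx-Ub-VS (0.5 µM final) for 1 h. The labelled DUBs were enriched on NeutrAvidin, digested with LysC and trypsin, and analysed by diaPASEF LC-MS/MS. Average base-two log ratios of compound over DMSO came from median-normalised label-free quantities by unpaired t-test. Only proteins with at least 2 unique peptides were used.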

[2] = compound: CN1c2ccccc2C(CS1(=O)=O)NC(=O)CCl
Method in brief: as §1

[3] = compound: Cl.ClCC(=O)N1CCc2ncncc2C1
Method in brief: as §1

[4] = compound: Cl.Cn1ncc2C(CCCc12)NC(=O)CCl
Method in brief: as §1

[5] = compound: ClCC(=O)NC1CCOc2ccccc12
Method in brief: as §1

[6] = compound: ClCC(=O)NC1CCCc2ccccc12
Method in brief: (§2)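 HEK293T lysate (495 µg per sample, in Tris/CHAPS/IGEPAL buffer with protease inhibitors) was treated in triplicate with compound over a concentration series or DMSO for 3 h, then with Biotin-Ahx-Ub-VS (0.5 µM final) for 1 h. Labelled DUBs were NeutrAvidin-enriched, digested with LysC and trypsin, and run by diaPASEF LC-MS/MS. Spectronaut label-free protein quantities were global-median-normalised. Values are average log2 ratios compound/DMSO from an unpaired t-test, using proteins with ≥2 unique peptides.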

[7] = compound: ClCC(=O)N[C@@H]1CCCc2ccccc12
Method in brief: as §2

[8] = compound: ClCC(=O)N[C@H]1CCCc2ccccc12
Method in brief: as §2

[9] = compound: CCC1N(CCc2cc(OC)c(Cl)cc12)C(=O)CCl
Method in brief: as §1

[10] = compound: CCCC1N(CCc2cc(OC)c(OC)cc12)C(=O)CCl
Method in brief: as §1

[11] = compound: CN(Cc1cccc(Br)c1)C(=O)CCl
Method in brief: as §1

[12] = compound: CN(Cc1ccccc1)C(=O)CCl
Method in brief: as §1

[13] = compound: COc1ccc(CN(C)C(=O)CCl)cc1
Method in brief: as §1

[14] = compound: COc1cccc(CN(CCCc2ccccc2)C(=O)CCl)c1
Method in brief: as §1

[15] = compound: ClCC(=O)N1CCc2cc(Cl)c(Cl)cc2C1
Method in brief: as §1

[16] = compound: ClCC(=O)N1CCc2nc(ncc2C1)-c1ccccc1
Method in brief: as §1

[17] = compound: ClCC(=O)N1CCc2nocc2C1
Method in brief: as §1

[18] = compound: ClCC(=O)N1CCc2scc(Br)c2C1
Method in brief: as §1

[19] = compound: ClCC(=O)NC(C1CCCC1)c1cccs1
Method in brief: as §1

Measured: log2 ratio of Biotin-Ahx-Ub-VS probe labelling

USP34 (UniProt Q70CQ2)
Chain of UniProt Q70CQ2 (Q70CQ2 whole entry): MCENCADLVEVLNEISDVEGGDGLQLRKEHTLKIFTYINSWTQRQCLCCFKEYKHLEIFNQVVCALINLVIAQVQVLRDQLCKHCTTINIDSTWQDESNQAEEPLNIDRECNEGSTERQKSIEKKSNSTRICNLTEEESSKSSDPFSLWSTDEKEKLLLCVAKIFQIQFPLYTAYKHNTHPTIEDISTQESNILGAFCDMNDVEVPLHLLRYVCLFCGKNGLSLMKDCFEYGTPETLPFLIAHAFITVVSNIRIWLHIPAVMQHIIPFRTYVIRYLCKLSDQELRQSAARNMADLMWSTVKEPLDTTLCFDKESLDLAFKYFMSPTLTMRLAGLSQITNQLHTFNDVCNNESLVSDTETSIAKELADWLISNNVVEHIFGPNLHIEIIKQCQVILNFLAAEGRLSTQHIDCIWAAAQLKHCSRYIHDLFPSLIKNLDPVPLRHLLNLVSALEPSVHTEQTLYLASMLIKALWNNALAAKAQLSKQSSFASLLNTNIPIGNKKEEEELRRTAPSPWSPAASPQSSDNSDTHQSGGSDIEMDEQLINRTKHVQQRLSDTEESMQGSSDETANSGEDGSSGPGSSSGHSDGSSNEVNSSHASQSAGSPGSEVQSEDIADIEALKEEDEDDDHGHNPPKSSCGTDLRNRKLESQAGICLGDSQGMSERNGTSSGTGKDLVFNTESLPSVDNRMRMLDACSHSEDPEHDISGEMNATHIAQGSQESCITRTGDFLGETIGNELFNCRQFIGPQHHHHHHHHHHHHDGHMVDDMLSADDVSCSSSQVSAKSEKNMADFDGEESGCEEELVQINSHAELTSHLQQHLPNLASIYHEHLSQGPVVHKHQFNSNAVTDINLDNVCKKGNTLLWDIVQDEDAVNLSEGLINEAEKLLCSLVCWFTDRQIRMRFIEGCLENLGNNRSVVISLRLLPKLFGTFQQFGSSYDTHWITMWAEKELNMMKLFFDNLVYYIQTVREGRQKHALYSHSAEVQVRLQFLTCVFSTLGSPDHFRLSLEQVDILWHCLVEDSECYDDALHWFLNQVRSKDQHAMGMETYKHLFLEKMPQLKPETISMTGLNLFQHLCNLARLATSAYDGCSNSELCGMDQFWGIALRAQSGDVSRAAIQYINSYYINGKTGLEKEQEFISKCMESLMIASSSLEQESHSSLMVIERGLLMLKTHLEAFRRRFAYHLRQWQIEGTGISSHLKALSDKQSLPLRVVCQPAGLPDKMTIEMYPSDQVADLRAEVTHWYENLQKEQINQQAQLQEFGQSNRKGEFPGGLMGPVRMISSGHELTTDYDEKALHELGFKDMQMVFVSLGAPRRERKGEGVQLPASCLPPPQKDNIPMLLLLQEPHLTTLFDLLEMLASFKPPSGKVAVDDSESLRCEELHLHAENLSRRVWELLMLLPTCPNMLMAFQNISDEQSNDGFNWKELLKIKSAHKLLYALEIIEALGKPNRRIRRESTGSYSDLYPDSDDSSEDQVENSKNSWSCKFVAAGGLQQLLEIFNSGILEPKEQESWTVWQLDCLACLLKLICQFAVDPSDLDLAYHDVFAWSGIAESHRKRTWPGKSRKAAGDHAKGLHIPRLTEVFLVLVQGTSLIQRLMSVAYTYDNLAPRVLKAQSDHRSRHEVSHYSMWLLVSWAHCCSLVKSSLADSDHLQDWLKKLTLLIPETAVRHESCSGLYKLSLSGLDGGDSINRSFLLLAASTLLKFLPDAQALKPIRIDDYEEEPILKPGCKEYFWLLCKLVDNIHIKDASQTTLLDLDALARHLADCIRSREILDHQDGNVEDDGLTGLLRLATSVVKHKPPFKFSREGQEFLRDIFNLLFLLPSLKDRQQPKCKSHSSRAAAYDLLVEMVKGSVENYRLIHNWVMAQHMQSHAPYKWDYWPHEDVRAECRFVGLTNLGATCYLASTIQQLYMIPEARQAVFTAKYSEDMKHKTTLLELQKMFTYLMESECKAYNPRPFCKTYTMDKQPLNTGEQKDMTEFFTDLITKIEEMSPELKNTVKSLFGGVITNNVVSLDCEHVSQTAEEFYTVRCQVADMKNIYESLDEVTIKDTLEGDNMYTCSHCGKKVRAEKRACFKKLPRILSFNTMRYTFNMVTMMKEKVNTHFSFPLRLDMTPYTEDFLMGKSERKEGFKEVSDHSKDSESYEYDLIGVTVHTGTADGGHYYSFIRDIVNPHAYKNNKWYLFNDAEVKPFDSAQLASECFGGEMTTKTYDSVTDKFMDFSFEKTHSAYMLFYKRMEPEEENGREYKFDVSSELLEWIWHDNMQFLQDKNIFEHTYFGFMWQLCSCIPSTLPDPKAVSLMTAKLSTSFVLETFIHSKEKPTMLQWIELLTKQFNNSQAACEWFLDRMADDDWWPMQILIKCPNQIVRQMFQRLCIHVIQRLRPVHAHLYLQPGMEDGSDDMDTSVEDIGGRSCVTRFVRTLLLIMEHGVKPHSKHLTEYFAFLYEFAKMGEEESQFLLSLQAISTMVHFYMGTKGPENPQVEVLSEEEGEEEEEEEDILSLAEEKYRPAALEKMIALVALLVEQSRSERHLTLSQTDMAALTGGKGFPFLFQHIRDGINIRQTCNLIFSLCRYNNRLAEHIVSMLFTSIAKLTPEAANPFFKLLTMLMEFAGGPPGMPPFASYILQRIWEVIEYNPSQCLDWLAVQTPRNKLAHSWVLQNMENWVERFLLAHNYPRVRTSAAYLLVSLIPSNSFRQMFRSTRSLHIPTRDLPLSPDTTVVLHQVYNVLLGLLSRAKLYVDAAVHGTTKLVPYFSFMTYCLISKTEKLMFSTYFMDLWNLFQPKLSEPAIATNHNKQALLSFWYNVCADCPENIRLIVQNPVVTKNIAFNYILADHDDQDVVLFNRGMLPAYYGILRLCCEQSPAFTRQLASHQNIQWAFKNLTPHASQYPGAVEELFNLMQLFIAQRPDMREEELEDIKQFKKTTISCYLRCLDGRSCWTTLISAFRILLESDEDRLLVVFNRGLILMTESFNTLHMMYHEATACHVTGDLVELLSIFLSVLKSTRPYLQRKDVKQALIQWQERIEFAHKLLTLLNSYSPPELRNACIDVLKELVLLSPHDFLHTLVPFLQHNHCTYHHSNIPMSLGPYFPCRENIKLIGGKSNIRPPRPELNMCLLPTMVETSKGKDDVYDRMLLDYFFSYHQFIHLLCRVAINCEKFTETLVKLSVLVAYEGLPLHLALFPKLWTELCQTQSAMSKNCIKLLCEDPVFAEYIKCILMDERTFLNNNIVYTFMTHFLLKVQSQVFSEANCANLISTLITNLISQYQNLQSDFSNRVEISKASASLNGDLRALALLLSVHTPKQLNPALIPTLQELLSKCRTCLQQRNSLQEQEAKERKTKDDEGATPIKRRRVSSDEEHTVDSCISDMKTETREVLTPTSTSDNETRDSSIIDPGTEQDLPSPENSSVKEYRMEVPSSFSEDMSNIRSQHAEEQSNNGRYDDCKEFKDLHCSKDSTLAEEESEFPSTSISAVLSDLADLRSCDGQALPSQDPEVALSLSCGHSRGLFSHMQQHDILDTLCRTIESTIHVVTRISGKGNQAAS
active: [9]; compound concentration: 200uM -1.07 | [15]; compound concentration: 200uM -1.47
inactive: [1]; compound concentration: 50uM 0.0562 | [1]; compound concentration: 200uM 0.0678 | [2]; compound concentration: 50uM -0.259 | [2]; compound concentration: 200uM -0.515 | [3]; compound concentration: 50uM -0.659 | [3]; compound concentration: 200uM 0.31 | [4]; compound concentration: 50uM 0.745 | [4]; compound concentration: 200uM -0.98 | [5]; compound concentration: 50uM -0.212 | [5]; compound concentration: 200uM -0.0537 | [6]; compound concentration: 0.78uM 0.221 | [6]; compound concentration: 1.56uM 0.0458 | [6]; compound concentration: 3.13uM 0.0621 | [6]; compound concentration: 6.25uM -0.0557 | [6]; compound concentration: 12.5uM -0.314 | [6]; compound concentration: 25uM 0.126 | [6]; compound concentration: 50uM 0.134 | [6]; compound concentration: 100uM 0.11 | [6]; compound concentration: 200uM -0.619 | [7]; compound concentration: 0.78uM -0.0727 | [7]; compound concentration: 1.56uM -0.0851 | [7]; compound concentration: 3.13uM -0.276 | [7]; compound concentration: 6.25uM -0.184 | [7]; compound concentration: 12.5uM -0.209 | [7]; compound concentration: 25uM -0.23 | [7]; compound concentration: 50uM -0.396 | [7]; compound concentration: 100uM 0.0355 | [7]; compound concentration: 200uM 0.0474 | [8]; compound concentration: 0.78uM 0.0344 | [8]; compound concentration: 1.56uM -0.271 | [8]; compound concentration: 3.13uM -0.199 | [8]; compound concentration: 6.25uM 0.0878 | [8]; compound concentration: 12.5uM 0.322 | [8]; compound concentration: 25uM -0.00214 | [8]; compound concentration: 50uM 0.198 | [8]; compound concentration: 100uM 0.181 | [8]; compound concentration: 200uM -0.295 | [9]; compound concentration: 50uM 0.165 | [10]; compound concentration: 50uM 0.0993 | [10]; compound concentration: 200uM 0.244 | [11]; compound concentration: 50uM 0.504 | [11]; compound concentration: 200uM 0.192 | [12]; compound concentration: 50uM 0.682 | [12]; compound concentration: 200uM -0.913 | [13]; compound concentration: 50uM 0.746 | [13]; compound concentration: 200uM -0.399 | [14]; compound concentration: 50uM -0.287 | [14]; compound concentration: 200uM -0.935 | [15]; compound concentration: 50uM -0.17 | [16]; compound concentration: 50uM 0.583 | [16]; compound concentration: 200uM -0.403 | [17]; compound concentration: 50uM 0.31 | [17]; compound concentration: 200uM -0.0396 | [18]; compound concentration: 50uM 0.689 | [18]; compound concentration: 200uM -0.0731 | [19]; compound concentration: 50uM -0.0579 | [19]; compound concentration: 200uM -0.14
